Results as given in publication PMC4552634, “A New Set of Chemical Starting Points with Plasmodium falciparum Transmission-Blocking Potential for Antimalarial Drug Discovery” (PLoS ONE, 2015).
Hit rate of the full screen: of about 13,000 compounds, about 3,200 (25%) showed an effect of 50% or more. Some of the results follow.

Tested on: P. falciparum stage V gametocytes
Set-up: BacTiter-Glo ATP luminescence viability of purified stage V gametocytes in 384-well plates, per cent inhibition versus DMSO
Settings: 48 h, 5 µM; inhibitor

Row | Structure (SMILES) | % Inhibition
1 | COc1cc(C=CC(=O)NC2CCC(CN3CCC(c4c[nH]c5ccccc45)CC3)CC2)cc(OC)c1 (stereo not drawn) [TCMDC-139947] | 16.96%
2 | COc1ccc(C(=O)CCC(=O)N(CCSC(C)(C)C)Cc2ccc(-c3ccc(CNCCc4ccc(S(C)(=O)=O)cc4)cn3)cc2)cc1F [TCMDC-141517] | 33.86%
3 | Nc1nc(N)c2c(ccc3ccccc32)n1 [TCMDC-131942] | 19.03%
4 | CCC1CN(S(=O)(=O)c2ccc3c(c2)NC(=O)CC(=O)N3)c2cc(Cl)ccc2O1 (centres unmarked) [TCMDC-125278] | 25.65%
5 | CC(=O)Nc1cccc(CNc2cc(C)nc(Nc3ccc(C)cc3)n2)c1 [TCMDC-133461] | 27.64%
6 | O=C(CCCCCNC(=O)c1ccc(O)c(-c2ccc(Cl)c(Cl)c2)c1)NCCN1CCCC1 [TCMDC-140826] | -20.01%
7 | CCCN(Cc1nnc(-c2ccco2)o1)C(=O)C1CCN(c2ncc(C(F)(F)F)cc2Cl)CC1 [TCMDC-125335] | -10.32%
8 | COc1cc(NC(=O)c2sc(-c3ccc(Cl)cc3)cc2Cl)ccc1OCCN1CCCC1 [TCMDC-135556] | -58.99%
9 | COCCn1c(-c2nc(-c3ccc(F)cc3)cnc2N)nc2ccccc21 [TCMDC-138875] | 21.39%
10 | CC(C)CCOc1ccc(NC(=O)c2cccs2)cc1 [TCMDC-125121] | 83.04%
11 | O=C(NC1CCC(N2CCC(Cc3ccc(F)cc3)CC2)CC1)c1cc2ccccc2[nH]1 (stereo not drawn) [TCMDC-132894] | 45.26%
12 | Cc1nn(-c2ccccc2)nc1C(=O)NC1CCN(CCNC(=O)c2ccc(Cl)c(Cl)c2)CC1 [TCMDC-141951] | 7.25%
13 | Cc1ccc(Cc2c(C)nc3nc(N)nc(N)c3c2C)cc1 [TCMDC-137657] | -7.172%
14 | CCN(C(=O)c1ccc(NC(=O)c2cccs2)cc1)c1nc2c(C)cccc2s1 [TCMDC-125338] | 37.84%
15 | Cc1ccc(-c2noc(=O)n2CC(=O)Nc2ccccc2-c2ccccc2)cc1 [TCMDC-123570] | 15.39%
16 | Cc1cc(Cl)c(S(=O)(=O)NC(C)(C)C)cc1OCC(=O)NC1CCCCC1 [TCMDC-124352] | -13.59%
17 | CN(C)CC(=O)Nc1ccc(-c2ccc3ccnc(N)c3c2)cc1 [TCMDC-133427] | 67.97%
18 | Nc1c2c(nc3ccc(NC(=O)CCCCCCc4ccccc4)cc13)CCCC2 [TCMDC-139056] | 74.85%
19 | CCC(C)CN1CCN(c2ccc(NC(=O)c3cccs3)cc2)CC1C (stereo not drawn) [TCMDC-134997] | 0.3581%
20 | COc1ccc2nccc([C@@H](O)CN3CCC(NCc4cc5ccccc5s4)CC3)c2c1 [TCMDC-140684] | 1.924%
21 | CCCc1cc(N2CCC(N3CCCC3)CC2)nc(Nc2ccc(OC)cc2)n1 [TCMDC-132387] | 2.102%
22 | CO/C(=C\C=C\c1cc2cc(Cl)c(Cl)cc2[nH]1)C(=O)NCCCN1CCN(c2cccc(CCCO)c2)CC1 [TCMDC-139412] | 14.82%

Row | Structure (SMILES) | % Inhibition
23 | COc1cc(C(=O)N2C(c3nccs3)C(C(=O)N(OC)C(C)c3ccccc3)CC2(CC(C)C)C(=O)OC(C)(C)C)ccc1C(C)(C)C (stereo not drawn) [TCMDC-135187] | 35.9%
24 | Cn1nc(-c2ccc(NC(=O)Nc3cc(C(F)(F)F)ccc3F)c(F)c2)c2cnc(NCCCN3CCOCC3)nc21 [TCMDC-141607] | 30.03%
25 | Cc1ccc2[nH]c(-c3ccc(C(=O)NCc4ccc(Cl)c(Cl)c4)cc3)nc2c1C [TCMDC-140450] | 11.51%
26 | CCOC(=O)c1cc(C(=O)NCCCCN2CCC(c3ccc4c(c3OC)CCCC4)CC2)ccc1-c1ccc(C(F)(F)F)cc1 [TCMDC-138739] | 73.05%
27 | CCCCc1cc(NCC)nc(Nc2cccc(OC)c2)n1 [TCMDC-133993] | 0.878%
28 | COc1ccc(C(C)Nc2nc(N)c3cc(OC)c(OC)cc3n2)cc1.Cl (centres unmarked) [TCMDC-131891] | 10.29%
29 | C[C@H](NC(=O)c1c(CN2CCN(C(=O)C(C)(C)C)CC2)c(-c2cccs2)nc2ccccc12)C1CCCCC1 [TCMDC-141723] | -7.5%
30 | CC(C)CN1CCCN(Cc2cccc(NC(=O)c3cc4ccccc4s3)c2)CC1 [TCMDC-141869] | -90.88%
31 | CCCc1cc(NC2CCN(C)CC2)nc(Nc2ccc(F)cc2)n1 [TCMDC-134004] | 57.16%
32 | O=[N+]([O-])c1ccc(C2=NN(S(=O)(=O)c3c(Cl)cc(Cl)cc3Cl)CCCC2)cc1 [TCMDC-135423] | -33.18%
33 | COC(=O)c1sc(-c2ccc(Cl)cc2)cc1N(CCCN1CCC(N2CCCCC2)CC1)S(=O)(=O)c1ccc(C)cc1 [TCMDC-135561] | 98.34%
34 | Cc1ccc(NC(=O)NC2CCN(c3ccnc4cc(Cl)ccc34)C2)cc1 (stereo not drawn) [TCMDC-133651] | 27.92%
35 | c1ccn2c(Sc3ncnc4sccc34)ncc2c1 [TCMDC-124602] | 29.96%
36 | CCN(CC)CCN(Cc1ccc(-c2ccc(C(F)(F)F)cc2)cc1)C(=O)c1ccc(-c2ccc(C#N)cc2)cc1 [TCMDC-141556] | 55.86%
37 | CCc1c[nH]c2c(N3CCCS3(=O)=O)cc(C(=O)N[C@@H](Cc3ccccc3)[C@H](O)CNC(C)(C)CCCC(C)C)cc12 [TCMDC-135168] | 100.1%
38 | O=C(Cc1ccc(NC(=O)c2ccc(O)c(-c3cccc([N+](=O)[O-])c3)c2)cc1)NCCN1CCCCC1 [TCMDC-140797] | 2.849%
39 | Nc1nc(N)c2c(ccc3c2ccn3Cc2ccc(OCc3ccccc3)cc2)n1 [TCMDC-137336] | 29.32%
40 | Cc1ccc(-c2ccc(Cl)cc2Oc2cnc(N)nc2N)o1 [TCMDC-132599] | 4.58%
41 | Nc1cc(C(F)(F)F)ccc1Cl [TCMDC-123950] | 13.58%
42 | CC(C)(C)c1ccc(CN2CCCCC(NC(=O)c3cc(-c4ccccc4F)cs3)C2)cc1 (centres unmarked) [TCMDC-134465] | 82.77%
43 | N#CCCN1CCN(Cc2cccc(-c3ccc(-c4nc5ccccc5[nH]4)s3)c2)CC1.O=C(O)C(F)(F)F [TCMDC-133871] | -9.564%
44 | Cc1cccc2[nH]c(-c3ccc(-c4ccc(CN5CCCC5CN)cc4)cc3)nc12 (centres unmarked) [TCMDC-132999] | 66.58%
